For three compounds, AC50 and outcome results are on record in PubChem BioAssay (EPA / NIEHS).

Values joined by “and” are separate entries in the source; they are usually repeats but may differ in a detail not shown here. Equal values may be shown once. More than one record can exist for a structure, and the calls need not agree. Active and inactive are the calls of the source. How the source made its calls: active means hit-call score of the fitted dose curve at least 0.9, where 1 is the maximum; inactive means score below 0.9.

Read-out in assay [1]: TIMP metallopeptidase inhibitor 1 (TIMP1), TIMP1 (gene 7076)
Briefly: BSK_hDFCGF_TIMP1: BioMAP Diversity Plus: hDFCGF Assay for TIMP metallopeptidase inhibitor 1 (TIMP1) Biomarker Activity (AID 2283062). To be noted: primary human foreskin fibroblasts; actives raise or lower the signal. In short, it runs like this:
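Human foreskin fibroblast primary cultures dosed for 24 h; secreted/surface TIMP-1 quantified by ELISA. Bidirectional curve fitting against DMSO baseline; cytotoxicity tracked in parallel cultures by SRB total-protein staining.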

Read-out in assay [2]: Monokine induced gamma interferon (MIG), CXCL9 (gene 4283)
Put plainly: BSK_hDFCGF_MIG: BioMAP Diversity Plus: hDFCGF Assay for Monokine induced gamma interferon (MIG) Biomarker Activity (AID 2283063). The settings on record: primary human foreskin fibroblasts; actives raise or lower the signal. In short, it runs like this:
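MIG/CXCL9 measured by ELISA 24 h after dosing primary human skin fibroblasts. Activity fitted in both directions against DMSO controls. Cytotoxicity was checked in parallel cultures by SRB staining read at 560 nm.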

Read-out in assay [3]: Vascular cell adhesion molecule 1 (VCAM1), VCAM1 (gene 7412)
Briefly: BSK_hDFCGF_VCAM1: BioMAP Diversity Plus: hDFCGF Assay for Vascular cell adhesion molecule 1 (VCAM1) Biomarker Activity (AID 2283065).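 On AC50: VCAM-1 protein level quantified by ELISA after 24 h chemical exposure.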 To be noted: primary human foreskin fibroblasts; actives raise or lower the signal. In a few lines: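 Human foreskin fibroblast primary cells dosed with chemical, VCAM-1 measured by ELISA at 24 h. Bidirectional curve fitting relative to DMSO as negative control/baseline.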

Read-out in assay [4]: Plasminogen activator inhibitor-1 (PAI1), SERPINE1 (gene 5054)
Briefly: BSK_hDFCGF_PAI1: BioMAP Diversity Plus: hDFCGF Assay for Plasminogen activator inhibitor-1 (PAI1) Biomarker Activity (AID 2283066). The settings on record: primary human foreskin fibroblasts; actives raise or lower the signal. In short, it runs like this:
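Human foreskin fibroblast primary cells, 24 h chemical exposure; PAI-1 measured by ELISA. Bidirectional fitting relative to DMSO; parallel cultures stained with SRB for total protein to flag overt cytotoxicity.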

Read-out in assay [5]: Intercellular Adhesion Molecule 1 (ICAM1), ICAM1 (gene 3383)
Briefly: BSK_KF3CT_ICAM1: BioMAP Diversity Plus: KF3CT Assay for Intercellular Adhesion Molecule 1 (ICAM1) Biomarker Activity (AID 2283067). The settings on record: primary human keratinocytes with fibroblasts; actives raise or lower the signal. In a few lines:
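Human keratinocyte–foreskin fibroblast co-culture was treated for 24 h. Cell-surface ICAM-1 was quantified by ELISA, fitted bidirectionally relative to DMSO. Cytotoxicity was checked in parallel cultures by SRB total-protein staining.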

Read-out in assay [6]: Interferon-gamma inducible Protein 10 (IP10), CXCL10 (gene 3627)
Briefly: BSK_KF3CT_IP10: BioMAP Diversity Plus: KF3CT Assay for Interferon-gamma inducible Protein 10 (IP10) Biomarker Activity (AID 2283068). The settings on record: primary human keratinocytes with fibroblasts; actives raise or lower the signal. In a few lines: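 Human keratinocyte plus foreskin fibroblast primary co-culture exposed to test chemical for 24 h; IP-10 measured by ELISA. Concentration-response fitted bidirectionally against DMSO control as baseline.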

Assay [7] can be described thus: BSK_KF3CT_SRB: Viability Assessment in the BioMAP Diversity Plus: KF3CT Assay (AID 2283069).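 Further: total protein by sulforhodamine B staining as a cytotoxicity measure; fitted for both signal gain and loss against DMSO baseline.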 To be noted: primary human keratinocytes with fibroblasts. In short, it runs like this:
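Keratinocytes co-cultured with foreskin fibroblasts (human primary); chemical added, 24 h; fix 10% TCA, stain 0.1% SRB, A560. Bidirectional fit vs DMSO.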

Read-out in assay [8]: Interleukin-1 alpha (IL1a), IL1A (gene 3552)
Put plainly: BSK_KF3CT_IL1a: BioMAP Diversity Plus: KF3CT Assay for Interleukin-1 alpha (IL1a) Biomarker Activity (AID 2283070). To be noted: primary human keratinocytes with fibroblasts; actives raise or lower the signal. In short, it runs like this: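 Chemicals were dosed onto co-cultured human keratinocytes and foreskin fibroblasts, IL-1a was quantified by ELISA at 24 h, and activity was fitted in both directions relative to DMSO controls.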

Read-out in assay [9]: TIMP metallopeptidase inhibitor 2 (TIMP2), TIMP2 (gene 7077)
Put plainly: BSK_KF3CT_TIMP2: BioMAP Diversity Plus: KF3CT Assay for TIMP metallopeptidase inhibitor 2 (TIMP2) Biomarker Activity (AID 2283071). The settings on record: primary human keratinocytes with fibroblasts; actives raise or lower the signal. In short, it runs like this: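 Co-culture of human primary keratinocytes and foreskin fibroblasts, measured 24 h after chemical dosing. TIMP-2 quantified by ELISA and fitted in both directions relative to DMSO. Cytotoxicity checked in parallel cultures by SRB total-protein staining.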

Read-out in assay [10]: Transforming growth factor beta 1 (TGFb1), TGFB1 (gene 7040)
Put plainly: BSK_KF3CT_TGFb1: BioMAP Diversity Plus: KF3CT Assay for Transforming growth factor beta 1 (TGFb1) Biomarker Activity (AID 2283072). To be noted: primary human keratinocytes with fibroblasts; actives raise or lower the signal. In short, it runs like this: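 Human keratinocyte/foreskin fibroblast co-culture; TGF-b1 measured by ELISA 24 h after dosing, fitted bidirectionally versus DMSO. Cytotoxicity checked in parallel cultures by total protein (SRB staining, 560 nm).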

Read-out in assay [11]: C-C motif chemokine 2 (Homo sapiens) (UniProt P13500)
Put plainly: BSK_KF3CT_MCP1: BioMAP Diversity Plus: KF3CT Assay for Monocyte Chemoattractant Protein 1 (MCP1/CCL2) Biomarker Activity (AID 2283073). To be noted: primary human keratinocytes with fibroblasts; actives raise or lower the signal. In a few lines:
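Human keratinocyte–foreskin fibroblast co-culture; MCP-1 measured by ELISA 24 h after dosing. Bidirectional fit vs DMSO; cytotoxicity tracked by SRB total protein in parallel cultures.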

Read-out in assay [12]: Matrix Metallopeptidase 9 (MMP9), MMP9 (gene 4318)
Briefly: BSK_KF3CT_MMP9: BioMAP Diversity Plus: KF3CT Assay for Matrix Metallopeptidase 9 (MMP9) Biomarker Activity (AID 2283074).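 On AC50: MMP9 protein level quantified by ELISA in the co-culture.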 The settings on record: primary human keratinocytes with fibroblasts; actives raise or lower the signal. In a few lines: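 Human keratinocyte/foreskin fibroblast co-culture; compound added; 24 h; MMP-9 by ELISA; bidirectional fit vs DMSO baseline.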

Read-out in assay [13]: urokinase plasminogen activator (uPA), PLAU (gene 5328)
Briefly: BSK_KF3CT_uPA: BioMAP Diversity Plus: KF3CT Assay for urokinase plasminogen activator (uPA) Biomarker Activity (AID 2283075). To be noted: primary human keratinocytes with fibroblasts; actives raise or lower the signal. In short, it runs like this: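 ELISA readout of uPA, analyzed for signal gain or loss relative to DMSO, from a human primary keratinocyte–foreskin fibroblast co-culture measured 24 h after chemical treatment.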

Read-out in a further assay: CD40, CD40 (gene 958)
Briefly: BSK_LPS_CD40: BioMAP Diversity Plus: LPS Assay for CD40 Biomarker Activity (AID 2283076). To be noted: primary human HUVEC with PBMC; actives raise or lower the signal. In short, it runs like this: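 HUVEC plus PBMC co-culture stimulated with LPS; CD40 quantified by ELISA 24 h after compound dosing. Fitting was bidirectional relative to DMSO. SRB staining of parallel cultures flagged overt cytotoxicity.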

Read-out in assay [14]: E-selectin (Homo sapiens) (UniProt P16581)
Put plainly: BSK_LPS_Eselectin: BioMAP Diversity Plus: LPS Assay for Eselectin Biomarker Activity (AID 2283077). To be noted: primary human HUVEC with PBMC; actives raise or lower the signal. In short, it runs like this: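 Human umbilical vein endothelial cells co-cultured with PBMC under LPS stimulation; cell-surface E-selectin measured by ELISA 24 h after dosing. Change in either direction versus DMSO, with SRB total-protein staining in parallel cultures for cytotoxicity.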

Read-out in assay [15]: Interleukin-8 (IL8), CXCL8 (gene 3576)
Put plainly: BSK_LPS_IL8: BioMAP Diversity Plus: LPS Assay for Interleukin-8 (IL8) Biomarker Activity (AID 2283078). To be noted: primary human HUVEC with PBMC; actives raise or lower the signal. In a few lines: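 Human umbilical vein endothelial cells co-cultured with PBMC, LPS-stimulated, exposed to compound for 24 h. IL-8 quantified by ELISA; fitted in both directions against DMSO, with SRB total-protein staining of parallel cultures for cytotoxicity.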

Assay [16] can be described thus: BSK_LPS_SRB: Viability Assessment in the BioMAP Diversity Plus: LPS Assay (AID 2283079).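 Further: total protein by sulforhodamine B absorbance as a cytotoxicity measure; measured one day after compound addition; fitted in both directions against DMSO so loss or gain of signal counts.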 The settings on record: primary human HUVEC with PBMC. In a few lines:
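Co-culture of human umbilical vein endothelial cells and PBMC, read 24 h after dosing. Total protein by 0.1% SRB staining after 10% TCA fixation, absorbance at 560 nm; bidirectional fit against DMSO.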

Read-out in assay [17]: Interleukin-1 alpha (IL1a), IL1A (gene 3552)
Put plainly: BSK_LPS_IL1a: BioMAP Diversity Plus: LPS Assay for Interleukin-1 alpha (IL1a) Biomarker Activity (AID 2283080). To be noted: primary human HUVEC with PBMC; actives raise or lower the signal. In a few lines:
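Human umbilical vein endothelial cells co-cultured with PBMC and stimulated with LPS; IL-1a measured by ELISA 24 h after dosing. Bidirectional fitting against DMSO; cytotoxicity checked by SRB staining in parallel cultures.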

Read-out in assay [18]: Monocyte Chemoattractant Protein-1 (MCP1), CCL2 (gene 6347)
Briefly: BSK_LPS_MCP1: BioMAP Diversity Plus: LPS Assay for Monocyte Chemoattractant Protein-1 (MCP1) Biomarker Activity (AID 2283081).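 On AC50: secreted MCP-1 protein quantified by ELISA in culture supernatant.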 To be noted: primary human HUVEC with PBMC; actives raise or lower the signal. In a few lines:
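Human umbilical vein endothelial cells co-cultured with PBMC, LPS-stimulated; secreted MCP-1 measured by ELISA 24 h after compound addition. Bidirectional curve fitting against DMSO baseline; SRB total-protein staining in parallel cultures for cytotoxicity.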

Read-out in assay [19]: Matrix Metallopeptidase 1 (MMP1), MMP1 (gene 4312)
Briefly: BSK_hDFCGF_MMP1: BioMAP Diversity Plus: hDFCGF Assay for Matrix Metallopeptidase 1 (MMP1) Biomarker Activity (AID 2283064). The settings on record: primary human foreskin fibroblasts; actives raise or lower the signal. In a few lines: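 hDFCGF primary fibroblasts (human foreskin); chemical added; 24 h; MMP1 by ELISA; bidirectional fit vs DMSO.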

E-selectin (Homo sapiens), sequence (P16581 whole entry, looked up): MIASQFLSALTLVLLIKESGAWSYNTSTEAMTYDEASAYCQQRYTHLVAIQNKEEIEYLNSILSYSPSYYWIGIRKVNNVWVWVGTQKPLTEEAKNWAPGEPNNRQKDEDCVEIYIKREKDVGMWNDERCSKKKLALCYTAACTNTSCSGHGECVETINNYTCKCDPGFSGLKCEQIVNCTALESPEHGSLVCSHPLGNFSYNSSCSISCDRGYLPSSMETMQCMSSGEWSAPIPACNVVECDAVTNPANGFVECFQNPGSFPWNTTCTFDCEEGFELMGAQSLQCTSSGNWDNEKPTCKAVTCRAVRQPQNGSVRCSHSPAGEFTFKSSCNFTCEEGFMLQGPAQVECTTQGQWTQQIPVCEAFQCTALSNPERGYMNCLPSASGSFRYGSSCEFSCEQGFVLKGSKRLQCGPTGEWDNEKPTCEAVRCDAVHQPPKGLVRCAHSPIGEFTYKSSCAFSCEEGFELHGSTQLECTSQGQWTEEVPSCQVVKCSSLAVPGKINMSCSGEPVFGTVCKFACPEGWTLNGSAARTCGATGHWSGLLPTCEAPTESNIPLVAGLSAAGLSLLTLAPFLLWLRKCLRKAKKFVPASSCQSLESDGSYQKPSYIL

In the case of `CCNS(=O)(=O)C(F)(F)C(F)(F)C(F)(F)C(F)(F)C(F)(F)C(F)(F)C(F)(F)C(F)(F)F`, the AC50 in [1] is 47.2 µM (active) and 53.5 µM (active); in assay [2], 19.3 µM (active) and 28.3 µM (active) and 36 µM (active); in [3], 5.73 µM (active) and 13.5 µM (active); in assay [4] it was 30.1 µM (active) and 23.3 µM (active) and 47.3 µM (active); in assay [5], 46.2 µM (active); in assay [6], 20.9 µM (active) and 30.5 µM (active) and 43.7 µM (active). Besides, the AC50 is 46.1 µM (active) in assay [7]; 41.5 µM (active) and 47.7 µM (active) in [8]; 48.2 µM (active) and 54.7 µM (active) in assay [9]; 19.3 µM (active) in assay [10]; 47.8 µM (active) in assay [11]; 29.6 µM (active) and 40.2 µM (active) and 36.2 µM (active) in [12]. Also, the AC50 in [13] was 50.5 µM (active) and 47.5 µM (active); with CD40, CD40 (gene 958), 46.1 µM (active) and 42.2 µM (active); in assay [15] it was 30 µM (active); in assay [16] it was 44.2 µM (active) and 46 µM (active); in assay [18], 48.8 µM (active) and 51.7 µM (active). Further, the outcome in assay [1], in [5], in [7], in assay [8], in [9] and in assay [11] was inactive. For the same compound, the outcome in assay [13] is “inactive”; in the assay with CD40, CD40 (gene 958), “inactive”; in assay [14], “inactive”; in assay [15], “inactive”; in assay [16] it was “inactive”; in assay [17], “inactive”. In addition, the outcome in assay [18] was inactive.

For the compound `CC(C)(C)C(O)(CCc1ccc(Cl)cc1)Cn1cncn1` (configuration not stated), the outcome in [1], in assay [2], in assay [3], in assay [4], in [5] and in assay [6] was inactive. Further, the result in assay [7], in assay [8], in assay [9], in assay [10], in assay [11] and in assay [12] was inactive. In addition, the outcome is “inactive” in assay [13]; “inactive” in the assay with CD40, CD40 (gene 958); “inactive” in assay [14]; “inactive” in assay [15]; “inactive” in [16]; “inactive” in [17]. In addition, in assay [18], the result was inactive.

For the compound `Nc1ccc([N+](=O)[O-])cc1`, the result in assay [1], in assay [2], in assay [19], in assay [5], in assay [6] and in assay [7] was inactive. The result in [8], in assay [9], in assay [10], in assay [11], in assay [12] and in [13] was inactive. The outcome was “inactive” in the assay with CD40, CD40 (gene 958); “inactive” in assay [14]; “inactive” in [15]; “inactive” in assay [16]; “inactive” in [17]; “inactive” in [18].

As a reminder, the AC50 is the midpoint of the concentration-response curve, whichever way the signal moves.
